PME-1 inh: blocks human protein phosphatase methylesterase 1; Q9Y570; recombinant PME-1, FP-Rh probe fluorescence polarization; 0.53% of 320,000 active; inhibition, % at 5.9 µM;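 active means inhibition above the campaign mean of all compounds plus 3 SD, cut at about 26% in these data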;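 further: competitive labeling of PME-1 active site by serine hydrolase directed probe; inhibitors block probe labeling so polarization falls and inhibition rises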
Target sequence (Q9Y570 whole entry, looked up): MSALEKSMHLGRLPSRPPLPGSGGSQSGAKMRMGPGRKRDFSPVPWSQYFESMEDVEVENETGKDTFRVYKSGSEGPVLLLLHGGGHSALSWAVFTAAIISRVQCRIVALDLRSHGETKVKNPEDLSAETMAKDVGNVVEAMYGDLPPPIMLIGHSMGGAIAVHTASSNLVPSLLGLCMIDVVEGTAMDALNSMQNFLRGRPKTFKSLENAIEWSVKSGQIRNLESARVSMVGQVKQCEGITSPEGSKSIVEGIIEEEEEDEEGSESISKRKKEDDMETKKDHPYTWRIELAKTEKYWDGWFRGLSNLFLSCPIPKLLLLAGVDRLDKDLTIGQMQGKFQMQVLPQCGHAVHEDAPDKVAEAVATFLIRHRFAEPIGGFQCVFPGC
PAFAH2 FP inh: PAFAH2 (human) inhibition; 0.99% of 340,000 active; inhibition, % at 3.39 µM; AID 492956; recombinant PAFAH2, FP-rhodamine activity probe, fluorescence polarization; Q99487;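 active means inhibition above the mean over all tested compounds plus 3 SD, cut at about 30% in these data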;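 further: inhibitors block probe labeling of enzyme so polarization drops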
PAFAH1B2 inh: inhibitors of human PAFAH1B2; P68402; recombinant PAFAH1B2, FP-rhodamine activity probe, fluorescence polarization; inhibition, % at 3.39 µM; 1.2% of 340,000 active; AID 492953;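 active means inhibition above the mean of all tested compounds plus 3 SD, cut at about 24% in these data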
Fam108B counter: counter-screen for RBBP9 inhibitors: inhibitors of mouse Fam108B | inhibition, % at 9.51 µM | recombinant Fam108B, FP-Rh probe fluorescence polarization | 0.33% of 300,000 active;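 active means inhibition above the screen mean inhibition plus 3 SD, computed separately per campaign, cut at about 18% in these data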;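 further: inhibitors lower polarization as less probe binds the enzyme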
PAFAH1B3 FP inh: inhibitors of human PAFAH1B3; inhibition, % at 3.39 µM; AID 492972; 0.28% of 340,000 active; Q15102; recombinant PAFAH1B3, FP-rhodamine probe, fluorescence polarization;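 active means inhibition above the screen-wide average of all tested compounds plus 3 SD, cut at about 25% in these data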
Target sequence (Q15102 whole entry, looked up): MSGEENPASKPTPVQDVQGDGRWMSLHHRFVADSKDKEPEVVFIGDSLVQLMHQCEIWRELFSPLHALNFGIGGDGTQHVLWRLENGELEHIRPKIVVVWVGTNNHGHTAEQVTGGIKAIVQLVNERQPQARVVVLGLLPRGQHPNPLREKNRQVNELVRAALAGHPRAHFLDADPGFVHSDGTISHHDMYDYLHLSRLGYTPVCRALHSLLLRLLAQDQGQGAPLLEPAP
pPAFAH inh: inhibitors of human plasma PAF acetylhydrolase (pPAFAH). inhibition, % at 3.39 µM. 1.5% of 330,000 active. recombinant pPAFAH, FP-rhodamine probe fluorescence polarization. Q13093;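 active means inhibition above the mean inhibition across the screen plus 3 SD, cut at about 25% in these data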;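 further: inhibitors block binding of the rhodamine activity-based probe so polarization drops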
Each line names hits and unclear results; the compound was inactive in the other large screens. The list is not random: actives were taken first. Their share in the collection is about 2.8%.

Cc1c(Cl)ccc2c1NC(=O)C21NC(CCC(N)=O)[C@H]2C(=O)N(c3ccc(Cl)cc3)C(=O)[C@H]21 (some centres undefined)	pPAFAH inh 25
COc1ccc2oc(C(=O)OCC(=O)Nc3ccc(NC(C)=O)cc3)c(C)c2c1	none
O=C(Oc1ccc(OC(=O)c2ccco2)c(S(=O)(=O)c2ccc(Br)cc2)c1)c1ccco1	PAFAH1B2 inh 45
C=C(C)COc1ccc2c3c(c(=O)oc2c1OCC(=C)C)CCC3	PAFAH2 FP inh 67.3, pPAFAH inh 30.6
C/C(=N\NC(=O)c1ccccn1)c1ccc(C(=O)O)s1	none (no result: PAFAH2 FP inh, PAFAH1B2 inh, PAFAH1B3 FP inh)
Cc1ccccc1-n1c(SC/C(O)=C(\C#N)c2nc3ccccc3[nH]2)nnc1-c1ccncc1	none
CC(C)(C)OC(=O)N1CCC(C(=O)Nc2ccc(C(=O)N3CCCCC3)cc2)CC1	none (no result: PME-1 inh, Fam108B counter, pPAFAH inh)
CCCCC1OC23CCCCC2C(C#N)(C#N)C1(C#N)C(=N)O3 (centres undefined)	PAFAH2 FP inh 41, PAFAH1B2 inh 30, PAFAH1B3 FP inh 36
COc1cc(NCCCn2cnc3c(OCc4ccccc4)ncnc32)cc(OC)c1OC	none (no result: PME-1 inh, Fam108B counter, pPAFAH inh)
COc1cc(/C=N/NC(=O)C(Cc2c[nH]c3ccccc23)NC(=O)OCC(C)C)cc([N+](=O)[O-])c1OCc1ccccc1 (centres undefined)	none
Cc1cccc(N2CC(C(=O)Nc3nnc(SCc4ccccn4)s3)CC2=O)c1 (centres undefined)	pPAFAH inh 27
Nc1cccc2nsnc12	none
O=C1/C(=C2\C(=O)N(Cc3ccc(F)cc3)c3ccccc32)SC(=S)N1CCS(=O)(=O)O	none
COc1cccc(CNC(=O)CCn2ccc3cc(S(=O)(=O)N4CCC(C)CC4)ccc32)c1	PAFAH1B2 inh 25
COc1ccc(C(=O)NCCS(=O)(=O)NCc2ccccc2)cc1	none
CN(Cc1ccccc1)C(=O)c1ccc(NC(=O)Cc2ccc(NC(=O)C3CCCN(C(=O)c4ccccc4)C3)cc2)cc1 (centres undefined)	none (no result: PME-1 inh, Fam108B counter, pPAFAH inh)
COC(=O)c1c(NC(=O)/C=C/C(=O)O)sc(C)c1-c1ccc(C)cc1	none
COc1ccc(S(=O)(=O)N2CCOCC2)cc1C(=O)Nc1ccc2c(c1)OCO2	none
Cn1c(NC(=O)c2ccc(F)cc2)c(-c2ccccn2)c(=O)c2ccccc21	none (no result: PAFAH2 FP inh, PAFAH1B2 inh, PAFAH1B3 FP inh)
COc1ccc(NC(=O)COc2cccc3c2OC(C)(C)C3)c(OC)c1	none (no result: PME-1 inh, Fam108B counter, pPAFAH inh)
O=C1c2ccccc2C(=O)C12OC2c1cccc2ccccc12 (centres undefined)	PAFAH1B3 FP inh 64.9
Cc1cc(C)cc(NC(=O)Nc2ccc(-n3ccc(C(F)(F)F)n3)cc2)c1	PAFAH1B2 inh 49
CCOC(=O)C1=C(N)n2c(s/c(=C/c3ccco3)c2=O)=C(C(=O)OC)C1c1ccco1 (centres undefined)	none
O=C(CSc1nc(O)cc(=O)n1-c1ccccc1)c1ccc(Br)cc1	pPAFAH inh 25
COc1ccc(O)c(/C=N/NC(=O)c2ccc(CSc3nc(C)cc(C)n3)cc2)c1	pPAFAH inh 27
COc1ccc2c(Cl)c(C(=O)N/N=C/c3ccc4c(c3)OCO4)sc2c1	none
N#Cc1ccsc1NC(=O)CSc1nnnn1-c1ccc(O)cc1	pPAFAH inh 26
Cc1ccc(C(=O)NCC(=O)OCC(=O)Nc2cc(S(=O)(=O)N3CCOCC3)ccc2Cl)s1	none (no result: PME-1 inh, Fam108B counter)
CCc1cccc(C)c1NC(=O)C1=C(C(=O)O)CCCC1	none
C[C@H](CO)N1C[C@H](C)[C@H](CN(C)CC2CCCCC2)Oc2ccc(NS(=O)(=O)c3ccc(F)cc3)cc2CC1=O	pPAFAH inh 30 (no result: PME-1 inh, Fam108B counter)
O=C(CCN1CCCO1)NC1CCCc2c1cnn2-c1ccccc1F (centres undefined)	none
CN(CC(=O)NC(=O)NC1CCCCC1)CC(=O)Nc1ccc(Cl)cc1	PAFAH1B2 inh 24 (no result: Fam108B counter)
O=C(O)CCc1nc(-c2ccccc2Cl)no1	none
CCCN(CC(=O)Nc1ccc(F)c(F)c1F)C(=O)c1ccc(N2CCCC2=O)cc1	none (no result: Fam108B counter)
O=C(CCl)N1CCCC1c1ccc2c(c1)OCCO2 (centres undefined)	none
Cc1ccc(SCC(=O)OCC(=O)N(CC(C)C)C2CCS(=O)(=O)C2)cc1C (centres undefined)	none
COc1ccc(S(=O)(=O)Nc2ccc3c(c2)C(=O)N([C@H](C)CO)C[C@H](C)[C@@H](CN(C)S(=O)(=O)c2ccc(F)cc2)O3)cc1	PAFAH1B2 inh 29 (no result: PME-1 inh, Fam108B counter)
CC(=O)Oc1ccc2nc(/C=C/c3ccc(C=O)cc3)oc(=O)c2c1	none
Cc1ccc(C)c(S(=O)(=O)N2CCN(C(=O)CSc3ccccc3F)CC2)c1	none
Cc1ccccc1OCC(=O)NNC(=S)NC(=O)c1ccco1	none
CCOC(=O)c1c(NC(=O)c2ccco2)sc2c1CCCC2	none
NS(=O)(=O)c1ccc(CCNCC(=O)NCc2ccccc2Cl)cc1	none
O=C(Nc1ccccc1OC(=O)c1ccccc1)c1ccccc1	none (no result: PME-1 inh, Fam108B counter, pPAFAH inh)
O=C(CCNS(=O)(=O)c1ccccc1)NCCCSc1ccccc1	PAFAH1B2 inh 36
COc1cc(C2(c3ccc(O)c(OC)c3)C(=O)Nc3c(Br)cc(Br)cc32)ccc1O	PAFAH1B2 inh 24.9
O=C(O)CN1C(=O)/C(=C2\C(=O)N(Cc3ccccc3Cl)c3ccccc32)SC1=S	PAFAH1B2 inh 25.7
Nc1ccc(O)c(C(=O)O)c1	pPAFAH inh 49 (no result: PAFAH2 FP inh, PAFAH1B2 inh, PAFAH1B3 FP inh)
Cc1ccc(CNC(=O)/C(C#N)=C\c2ccc(N(C)C)cc2)cc1	PME-1 inh 26.8 (no result: PAFAH2 FP inh, PAFAH1B2 inh, PAFAH1B3 FP inh)
c1ccc(Nc2nc(-c3ccccc3)ns2)cc1	none
Brc1cc2c(cc1-c1nc3ccccc3s1)OCO2	none
NC(=O)c1c(NC(=O)CN2CCN(S(=O)(=O)c3ccccc3)CC2)sc2c1CCC2	PAFAH1B2 inh 35
O=C(NCCc1ccc(Cl)cc1)c1ccc(=O)[nH]c1	PAFAH1B2 inh 30.1
COc1cc(C=O)ccc1OCCOCCOc1cc(C)ccc1Cl	none
N#Cc1c(SCC(=O)Nc2ccc(C(F)(F)F)cc2)sc2c(O)cc(=O)[nH]c12	pPAFAH inh 25
C=CCN1C(=O)c2ccc(C(=O)N3CCN(S(=O)(=O)c4cccc([N+](=O)[O-])c4)CC3)cc2C1=O	none (no result: Fam108B counter)
Cc1nc2c(=O)[nH]c(=S)[nH]c2[nH]c1=O	PAFAH2 FP inh 45, PAFAH1B3 FP inh 27 (no result: PME-1 inh, Fam108B counter, pPAFAH inh)

From PubChem BioAssay
